Hits are enriched below; roughly 4.2% of the tested compounds scored in any of these assays.
AHR activator = activators of human aryl hydrocarbon receptor; P35869; AHR-responsive luciferase reporter cells, luminescence; activation, % at 5 µM; actives 2.5% (n = 320,000); AID 2796; in the data active means activation above about 47%
Target sequence (P35869 whole entry, looked up): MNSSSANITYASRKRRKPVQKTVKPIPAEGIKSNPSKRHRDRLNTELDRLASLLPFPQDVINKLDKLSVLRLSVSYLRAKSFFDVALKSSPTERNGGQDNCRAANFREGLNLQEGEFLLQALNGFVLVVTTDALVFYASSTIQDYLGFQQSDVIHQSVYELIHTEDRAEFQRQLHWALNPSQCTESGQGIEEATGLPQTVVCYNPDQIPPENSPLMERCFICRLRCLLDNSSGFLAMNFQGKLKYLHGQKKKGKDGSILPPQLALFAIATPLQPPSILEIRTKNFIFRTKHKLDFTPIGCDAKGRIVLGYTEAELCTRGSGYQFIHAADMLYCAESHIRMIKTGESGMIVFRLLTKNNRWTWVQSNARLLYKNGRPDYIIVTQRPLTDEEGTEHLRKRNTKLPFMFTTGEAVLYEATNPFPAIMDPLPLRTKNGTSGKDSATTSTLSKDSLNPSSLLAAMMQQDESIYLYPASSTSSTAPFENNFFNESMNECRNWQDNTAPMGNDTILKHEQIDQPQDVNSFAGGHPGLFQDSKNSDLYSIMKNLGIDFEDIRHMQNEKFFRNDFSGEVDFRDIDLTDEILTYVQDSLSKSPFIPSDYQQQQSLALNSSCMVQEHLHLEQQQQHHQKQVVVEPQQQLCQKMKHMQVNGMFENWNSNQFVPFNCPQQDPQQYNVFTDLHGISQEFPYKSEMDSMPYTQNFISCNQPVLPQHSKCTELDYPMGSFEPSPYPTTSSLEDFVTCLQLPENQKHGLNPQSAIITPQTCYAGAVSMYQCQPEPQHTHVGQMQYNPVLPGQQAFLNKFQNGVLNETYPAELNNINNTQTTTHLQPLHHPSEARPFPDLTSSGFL
esBAF inh = inhibitors of esBAF chromatin remodeling in mouse ES cells | Bmi1-luciferase knock-in reporter, 24 h; 100% = twice the neutral-well signal | reporter increase, % at 12.5 µM | actives 2% (n = 350,000); in the data active means activation above about 40%; inconclusive means no clear call, values can overlap the other calls;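 further: a rise in the Bmi1 reporter signal indicates esBAF inhibition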
MITF act = MITF TRPM1 promoter activation in melanoma cells. SK-MEL-5 TRPM1-promoter luciferase, 24 h; % of positive control, neutral wells = 0. activation, % at 12.5 µM. actives 0.75% (n = 300,000). AID 588334;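 active means mean activation of at least 80% with every replicate also reaching 80%; inconclusive means mean reaches 80% but some replicate falls short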
FXN GAA850 act = increases GAA850 frataxin promoter reporter activity; actives 0.56% (n = 360,000); HEK293 lucGAA850 FXN promoter luciferase reporter, 24 h; percent of 10 µM SAHA response; activation, % at 6 µM; AID 540364;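 active means activation above the average of all compounds screened plus 3 SD, cutoff fixed separately per campaign, cut at about 7.5% in these data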
Wnt bcat act = Wnt/beta-catenin pathway activation. activation, % at 9.35 µM. Wnt/beta-catenin reporter cell assay, activator, plate reader. actives 1.2% (n = 300,000); in the data active means activation above about 30%, passing the limit was not always enough; inconclusive means no clear call, values can overlap the other calls
Of the large screens only hits and unclear results are named; the others gave an inactive call.

COc1ccc(/C=N/NC(=O)c2nc(-c3ccccc3)cc(-c3ccccc3)n2)cc1O	AHR activator 52 (no result: esBAF inh)
O=C(Nc1ccc2nc(-c3ccccc3)[nH]c2c1)c1ccco1	esBAF inh 54, Wnt bcat act 54 (no result: MITF act)
O=C(Cc1cccs1)Nc1nnc(SCc2ccc(Br)cc2)s1	AHR activator 48 (no result: esBAF inh)
O=C(CCCOc1ccccc1)Nc1ccccc1C(F)(F)F	none (no result: Wnt bcat act)
CCOC(=O)c1ccc(NC(=O)C23CCC(C)(C(=O)O2)C3(C)C)cc1 (stereo not drawn)	esBAF inh 55 (no result: Wnt bcat act)
CCC1CCCCN1CCCNC(=O)c1ccc2c(c1)NC(=O)CS2 (stereo not drawn)	none
C[C@H](CO)N1C[C@H](C)[C@H](CN(C)CC2CC2)Oc2ccc(NS(=O)(=O)c3cn(C)cn3)cc2CC1=O	none (no result: AHR activator, MITF act, FXN GAA850 act, Wnt bcat act)
O=C(CCS(=O)(=O)c1ccc(Cl)cc1)NCCN1C(=O)S/C(=C\c2ccccc2F)C1=O	none (no result: esBAF inh)
O=C(/C=C/c1ccccc1)Nc1cccc(C(=O)NCCCCc2ccccc2)c1	esBAF inh 43.2 (no result: AHR activator)
COCn1c(-c2ccc(OC)cc2)nc2ccccc21	AHR activator 55, Wnt bcat act inconclusive
C[C@H]1CCCCO[C@H](CN(C)C(=O)CCC(F)(F)F)[C@@H](C)CN([C@@H](C)CO)C(=O)c2cc(NC(=O)CCCN(C)C)ccc2O1	none (no result: AHR activator, MITF act, FXN GAA850 act, Wnt bcat act)
COc1cc(/C=N/Nc2nc3ccccc3o2)cc(OC)c1O	none (no result: MITF act, Wnt bcat act)
N#Cc1nc(-c2cccc3ccccc23)oc1NCCN1CCCCC1	none (no result: MITF act)
Cc1ccc(NC(=O)c2sccc2SCc2cccc(C(F)(F)F)c2)cc1	none (no result: Wnt bcat act)
O=C(CSc1nc2ccccc2s1)N1CCCCC1	esBAF inh 81.5
C[C@@H]1CCCCO[C@H](CN(C)C(=O)Nc2ccccc2)[C@@H](C)CN([C@H](C)CO)C(=O)c2cc(NC(=O)c3ccncc3)ccc2O1	none (no result: AHR activator, MITF act, FXN GAA850 act, Wnt bcat act)
CCOC(=O)c1c(C)[nH]c(N=Nc2cccc(C)c2)c1C	esBAF inh 79, MITF act 103 (no result: Wnt bcat act)
Cc1cc(NC(=O)c2cccc(F)c2)ncc1NC(=O)c1ccco1	Wnt bcat act 36.5
O=C(NC1CC1)c1ccc(-c2cnc3cccnn23)cc1	Wnt bcat act 35 (no result: AHR activator, MITF act)
COc1cc(NC(=O)C2CCCO2)c(OC)cc1Cl (stereo not drawn)	none
COc1ccc(NC(=O)Nc2ccc3c(c2)C(=O)N([C@H](C)CO)C[C@H](C)[C@H](CN(C)S(=O)(=O)c2ccccc2)OCCCC[C@H](C)O3)cc1	none (no result: AHR activator, MITF act, FXN GAA850 act, Wnt bcat act)
Cc1cccc(N=O)n1	none (no result: AHR activator, esBAF inh, MITF act, FXN GAA850 act)
O=C(NOCc1ccccc1)c1ccc(Cl)cc1	none
COc1ccc(/C=N/NC(=O)c2nc(-c3ccccc3)cc(-c3ccccc3)n2)cc1	none (no result: esBAF inh, Wnt bcat act)
C[C@@H]1CN([C@H](C)CO)C(=O)Cc2cc(NC(=O)C3CCCCC3)ccc2O[C@@H]1CN(C)S(=O)(=O)c1ccccc1	none (no result: AHR activator, MITF act, FXN GAA850 act, Wnt bcat act)
CO[C@H]1CN(C)C(=O)c2ccc(NS(=O)(=O)c3ccc(-c4ccccc4)cc3)cc2OC[C@H](C)NC[C@H]1C	none (no result: AHR activator, MITF act, FXN GAA850 act, Wnt bcat act)
CCCCC(=O)Nc1nc(C)c(-c2csc(Nc3ccccc3OC)n2)s1	AHR activator 77
O=C(CSc1ccc(-c2cccs2)nn1)N1CCCCCC1	esBAF inh 50.0 (no result: Wnt bcat act)
O=C(O)/C=C/C(=O)Nc1ccc2c(c1)C(=O)c1ccccc1C2=O	Wnt bcat act 50 (no result: esBAF inh)
CC(C)(C)/C(O)=C/c1nc2ccccc2[nH]c1=O	none (no result: esBAF inh)
COc1ccc(-c2cc3ccc(O)cc3oc2=O)cc1	MITF act 89
Cc1cc(N2CCN(c3ccc(F)cc3)CC2)nc2cc(O)ccc12	AHR activator 98 (no result: MITF act)
Clc1ccc(Nc2nc(-c3cccnc3)cs2)cc1	esBAF inh 54.5 (no result: Wnt bcat act)
COc1ccc2c(c1)C(c1cccs1)=NNC(c1ccncc1)=N2	FXN GAA850 act 9.4 (no result: esBAF inh)
O=C1c2ccccc2-c2nnc(-c3ccc(O)cc3)cc21	none (no result: esBAF inh)
Cc1cc(C)c(NC(=O)CN(C)C(=O)c2ccc(OCc3ccccc3)cc2)c(C)c1	none
Cc1cccc(N2CC(C(=O)NC3CCCCCC3)CC2=O)c1C (stereo not drawn)	Wnt bcat act 368
COc1ccccc1-c1nc2c3ccccc3nc(=S)n2[nH]1	AHR activator 68
C[C@@H]1CN([C@H](C)CO)C(=O)CCCn2cc(nn2)CO[C@H]1CN(C)Cc1cccnc1	none (no result: AHR activator, MITF act, FXN GAA850 act, Wnt bcat act)
O=C(c1ccco1)N1CCN(c2ccc(Cl)cc2)CC1	esBAF inh 48, MITF act 93
O=C(CN1CCOCC1)NCC[C@@H]1CC[C@H](NC(=O)Nc2ccccc2)[C@H](CO)O1	none (no result: AHR activator, MITF act, FXN GAA850 act, Wnt bcat act)
O=c1c2[nH]c3ccccc3c2ncn1CCCn1ccnc1	AHR activator 66 (no result: MITF act, Wnt bcat act)
Cc1ccc2nc(SCC(=O)Nc3ccc(F)cc3F)[nH]c2c1	AHR activator 71
COc1ccc(NC(=S)c2ccc3ccccc3n2)cc1	esBAF inh inconclusive (no result: Wnt bcat act)
O=[N+]([O-])c1ccccc1/C=N/NC1=NCCN1	none (no result: esBAF inh)
Cc1ccc(C(=O)Nc2cc(Cl)ccc2Oc2ccccc2)cc1[N+](=O)[O-]	AHR activator 67 (no result: esBAF inh, Wnt bcat act)
C[C@H]1CN([C@@H](C)CO)C(=O)Cc2cc(NC(=O)CCN3CCOCC3)ccc2O[C@@H]1CN(C)CC1CC1	none (no result: AHR activator, MITF act, FXN GAA850 act, Wnt bcat act)
COC(=O)c1ccc(NC(=O)CSc2nc(=O)cc(N)n2-c2ccccc2)cc1	none
COCCn1c(SCC(=O)Nc2ccc(NC(C)=O)cc2)nc2ccccc2c1=O	none
Cc1ccc(CONC(=O)c2ccccc2)cc1	none (no result: esBAF inh)
O=C(Nc1nccs1)c1cn2ccccc2n1	AHR activator 62 (no result: esBAF inh)
CCOC(=O)c1ccc(NC(=O)N2CCCCCC2)cc1	MITF act 98, Wnt bcat act 37
C[C@@H]1CCCCO[C@@H](CN(C)CC2CCCCC2)[C@H](C)CN([C@@H](C)CO)C(=O)c2cc(NC(=O)c3ccncc3)ccc2O1	none (no result: AHR activator, MITF act, FXN GAA850 act, Wnt bcat act)
CCOC(=O)c1ccc(NC(=O)C2C3CCCCC32)cc1 (stereo not drawn)	esBAF inh inconclusive, MITF act 82 (no result: AHR activator)
COc1ccc(C(=O)N2C[C@@H]3[C@H](c4ccccc42)[C@@H](CO)N3C(=O)c2ccc(F)cc2)cc1	none (no result: AHR activator, MITF act, FXN GAA850 act, Wnt bcat act)
COc1cccc(C2=CC(c3ccccc3)n3ncnc3N2)c1 (stereo not drawn)	none (no result: esBAF inh, MITF act, FXN GAA850 act, Wnt bcat act)
CCCC(=O)Nc1ccc2c(c1)C(=O)N(C)C[C@H](OC)[C@@H](C)CN(C(=O)c1ccncc1)[C@H](C)CO2	none (no result: AHR activator, MITF act, FXN GAA850 act, Wnt bcat act)
COc1cccc(NC(=O)c2cc([N+](=O)[O-])ccc2NC(=O)CNCC2CCCO2)c1 (stereo not drawn)	AHR activator 48 (no result: esBAF inh)
O=C(Nc1ccc(F)cc1)Nc1ccccc1F	esBAF inh 74
CNC[C@H]1Oc2ccc(NC(=O)C3CC3)cc2CC(=O)N([C@@H](C)CO)C[C@H]1C	none (no result: AHR activator, MITF act, FXN GAA850 act, Wnt bcat act)
O=C(O)/C=C/C(=O)Nc1ccc(C(=O)c2ccccc2)cc1	none (no result: esBAF inh)
O=C(NCCO)c1ccc2c3n(nc2c1)-c1ccc(Cl)cc1CO3	esBAF inh 68, MITF act 84, Wnt bcat act 51
COc1ccc(C2CC(=O)c3ccccc3O2)cc1 (stereo not drawn)	esBAF inh 61, MITF act 126, Wnt bcat act 43
CN1[C@@H]2c3ccc(-c4ccccc4)c(=O)n3C[C@H]1[C@H](CO)[C@H]2C(=O)NCC1CCCCC1	none (no result: AHR activator, MITF act, FXN GAA850 act, Wnt bcat act)
COc1cc(NC(=O)c2ccccc2-n2cnnn2)cc(OC)c1	none

High-throughput results deposited in PubChem BioAssay by several laboratories.
